Laboratory results as given in PubChem BioAssay AID623943 (Vanderbilt Specialized Chemistry Center, 2012).
Active and inactive are the calls of the source.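 Rule for the calls: active = response changes with concentration, giving a dose-dependent curve as judged by the depositor; inactive = the rest, with no dose-dependent response.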

Target: Muscarinic acetylcholine receptor M3 (Rattus norvegicus) (UniProt P08483)
Assay: off-target potentiation of rat M3 ACh response – CHO-K1 cells, calcium fluorescence, ACh EC20, selectivity assay for M4 PAM optimization project, SAR follow-up (AID 623943)
Conditions: CHO-K1 rM3, calcium fluorescence, PAM mode with ACh EC20; series mostly up to 30 µM

Question: How did the outcome turn out when COc1ccc(C)c2sc(NC(=O)c3ccncc3)nc12 was run?
Answer: The outcome was “inactive”.

Question: With Cc1nc2sc(C(=O)NCc3nccs3)c(N)c2c(C)c1Cl as the molecule, how does the outcome read?
Answer: Its outcome is “inactive”.

Question: With Cc1nc2sc(C(=O)NCc3ccncn3)c(N)c2c(C)c1Cl as the molecule, how does the outcome read?
Answer: The outcome was “inactive”.

Question: How did the outcome turn out when Cc1nc2sc(C(=O)NCc3cccnc3)c(N)c2c(C)c1Cl was run?
Answer: The outcome was “inactive”.

Question: For Cc1nc2sc(C(=O)NCc3ccccc3)c(N)c2c(C)c1Cl, which outcome is on record?
Answer: The outcome was “inactive”.

Question: For Cc1nc2sc(C(=O)NCc3ccc4c(c3)OCO4)c(N)c2c(C)c1Cl, which outcome is on record?
Answer: The outcome was “inactive”.

Question: For Cc1nc2sc(C(=O)NCc3ccncc3)c(N)c2c(C)c1Cl, which outcome is on record?
Answer: Its outcome is “inactive”.

Question: Cc1nc2sc(C(=O)NCc3cccc(F)c3F)c(N)c2c(C)c1Cl was tested. Which outcome did it give?
Answer: Its outcome is “inactive”.

Question: With Cc1nc2sc(C(=O)NCCc3ccncc3)c(N)c2c(C)c1Cl as the molecule, how does the outcome read?
Answer: The outcome was “inactive”.

Question: Which outcome does the source give for Cc1nc2sc(C(=O)NC3CC3)c(N)c2c(C)c1Cl here?
Answer: The outcome was “inactive”.
